Potency and affinity values are given separately.
These compounds were tested against Short transient receptor potential channel 4 (Mus musculus) (UniProt Q9QUQ5) (assay: calcium entry via TRPC4 opening agents – cell-based, HEK293 TRPC4/mu-opioid, Fluo-4 calcium, dose response (AID 434937)). Details: HEK293 TRPC4 cells, Fluo-4 calcium fluorescence ratio; series mostly up to 20 µM; activation ratio: at the top concentration;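 active = primary screen activator hit with a dose response curve and TRPC4 channel activation at any tested dose; inactive = no activation, no dose response, or not a primary hit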.
Short transient receptor potential channel 4 (Mus musculus), sequence (Q9QUQ5 whole entry, looked up): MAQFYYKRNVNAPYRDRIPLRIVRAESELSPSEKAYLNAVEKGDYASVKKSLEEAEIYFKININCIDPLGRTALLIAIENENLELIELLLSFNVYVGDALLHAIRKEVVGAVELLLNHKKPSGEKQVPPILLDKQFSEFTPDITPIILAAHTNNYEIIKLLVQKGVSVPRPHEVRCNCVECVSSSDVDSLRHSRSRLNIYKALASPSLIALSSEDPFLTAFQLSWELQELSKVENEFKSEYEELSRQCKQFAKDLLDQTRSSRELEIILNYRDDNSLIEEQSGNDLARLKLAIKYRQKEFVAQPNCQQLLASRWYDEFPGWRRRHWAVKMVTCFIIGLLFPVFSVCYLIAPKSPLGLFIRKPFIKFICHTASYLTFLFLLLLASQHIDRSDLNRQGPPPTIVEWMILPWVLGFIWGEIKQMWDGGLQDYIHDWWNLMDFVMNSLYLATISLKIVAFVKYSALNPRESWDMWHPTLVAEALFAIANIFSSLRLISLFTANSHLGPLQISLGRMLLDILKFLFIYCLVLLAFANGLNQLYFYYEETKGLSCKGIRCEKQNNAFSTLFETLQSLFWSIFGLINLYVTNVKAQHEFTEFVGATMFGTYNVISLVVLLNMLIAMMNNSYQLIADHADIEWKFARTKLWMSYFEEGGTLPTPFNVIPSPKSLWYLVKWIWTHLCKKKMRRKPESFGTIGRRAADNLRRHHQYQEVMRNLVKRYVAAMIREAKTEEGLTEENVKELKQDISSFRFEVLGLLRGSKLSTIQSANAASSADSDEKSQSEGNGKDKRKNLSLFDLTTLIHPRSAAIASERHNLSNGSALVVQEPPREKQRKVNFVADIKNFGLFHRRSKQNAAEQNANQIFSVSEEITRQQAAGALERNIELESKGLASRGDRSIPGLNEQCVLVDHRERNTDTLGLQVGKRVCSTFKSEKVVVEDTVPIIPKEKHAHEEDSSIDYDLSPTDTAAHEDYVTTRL

Activation ratio, inactive:
COc1ccc(CN2CCN(Cc3ccccc3F)CC2)c(OC)c1 1.67
C/C(N)=C(/C#N)C(=O)COC(=O)CC12CC3CC(CC(C3)C1)C2 2.33
CCCCC[n+]1cccc2c3ccccc3ccc21 0.57
COc1ccc(OC)c(Nc2cc(-c3ccccc3)nc(N)n2)c1 4.04
CCC1CCCCN1Cc1nc2c(c(=O)n(C)c(=O)n2C)n1Cc1ccccc1 (centres undefined) -0.97
CCOC(=O)C1CCN(C2CCN(C(=O)c3oc4c(C)c(C)ccc4c3C)CC2)CC1 -1.86
O=[N+]([O-])c1cccc(-c2nnc(C3CC3)o2)c1 0.76
CCOc1c(Cl)cc(CNCC(O)c2ccccc2)cc1OC (centres undefined) 4.87
O=C(c1cccc(C(=O)N2CCN(c3ccccc3)CC2)c1)N1CCN(c2ccccc2)CC1 -0.62
Cc1ccn2c(-c3csc(NCc4ccco4)n3)c(C)nc2c1 -2.82
COc1ccc(Nc2nc(N)c3ccccc3n2)c(OC)c1 -0.63
CCc1c(C(=O)N2CCCN(C)CC2)csc1C 1.64
COc1ccc(C)cc1N(C(=O)c1snc(C(N)=O)c1N)C(C(=O)NC1CCCC1)c1ccc(F)cc1 (centres undefined) -2.48
CC(C)(c1ccccc1)c1ccc(OCCCNCCO)cc1 21.4
Cc1ccc(-n2nc(-c3cccs3)cc2C(=O)NCC2CCCO2)c(C)c1 (centres undefined) 42.5
CC(C)CCN1CCN(Cc2ccsc2)CC1CCO (centres undefined) 0.79
CN(CC1CCCN(CCc2cccc(C(F)(F)F)c2)C1)C(=O)c1cc2ccccc2o1 (centres undefined) 0.19
Oc1ccc(CN2CCc3ccccc3C2)c2cccnc12 -1.68
COc1ccc(C2C(C(C)=O)=C(O)C(=O)N2c2ccc(Br)cc2)cc1 (centres undefined) -1.56

From PubChem BioAssay
